# About 410 targets per protein were measured; listed, in parts, are those with the strongest signals and a random draw of the rest.
# Tests used:
# Test in all cases: glycan array binding signal (z-score within array); higher = stronger binding
# [1] = system: Neu5Ac(a2-3)[GalNAc(b1-4)]Gal(b1-4)Glc; conditions: glycan notation: IUPAC condensed, linker removed
# Method in brief: (§1)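 From the Consortium for Functional Glycomics database, 3228 arrays were curated, keeping only those whose protein sequence was available. Binding is given as a within-array Z-score averaged across arrays sharing a protein sequence and across linkers. Negative Z-scores can be read as non-binding.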
# [2] = system: Neu5Ac(a2-6)Gal(b1-4)GlcNAc(b1-2)Man(a1-3)[Neu5Ac(a2-6)Gal(b1-4)GlcNAc(b1-2)Man(a1-6)]Man(b1-4)GlcNAc(b1-4)GlcNAc; conditions: glycan notation: IUPAC condensed, linker removed
# Method in brief: as §1
# [3] = system: Neu5Ac(a2-3)[Neu5Ac(a2-6)]GalNAc; conditions: glycan notation: IUPAC condensed, linker removed
# Method in brief: as §1
# [4] = system: Neu5Ac(a2-6)Gal(b1-4)GlcNAc(b1-2)Man(a1-3)[Gal(b1-4)GlcNAc(b1-2)Man(a1-6)]Man(b1-4)GlcNAc(b1-4)GlcNAc; conditions: glycan notation: IUPAC condensed, linker removed
# Method in brief: as §1
# [5] = system: Neu5Ac(a2-3)[GalNAc(b1-4)]Gal(b1-4)GlcNAc; conditions: glycan notation: IUPAC condensed, linker removed
# Method in brief: as §1
# [6] = system: Neu5Ac(a2-6)Gal(b1-4)GlcNAc(b1-2)Man(a1-6)[GlcNAc(b1-2)Man(a1-3)]Man(b1-4)GlcNAc(b1-4)GlcNAc; conditions: glycan notation: IUPAC condensed, linker removed
# Method in brief: as §1
# Neu5Ac(a2-3)GalNAc = conditions: glycan notation: IUPAC condensed, linker removed
# Method in brief: as §1
# [7] = system: Neu5Ac(a2-6)Gal(b1-4)GlcNAc(b1-2)Man(a1-3)[GlcNAc(b1-4)][Neu5Ac(a2-6)Gal(b1-4)GlcNAc(b1-2)Man(a1-6)]Man(b1-4)GlcNAc(b1-4)GlcNAc; conditions: glycan notation: IUPAC condensed, linker removed
# Method in brief: as §1
# [8] = system: Neu5Ac(a2-6)Gal(b1-4)GlcNAc(b1-2)Man(a1-3)[Man(a1-6)]Man(b1-4)GlcNAc(b1-4)GlcNAc; conditions: glycan notation: IUPAC condensed, linker removed
# Method in brief: as §1
# [9] = system: Neu5Ac(a2-6)Gal(b1-4)GlcNAc(b1-2)Man(a1-3)[Neu5Ac(a2-6)Gal(b1-4)GlcNAc(b1-2)Man(a1-6)]Man(b1-4)GlcNAc(b1-4)[Fuc(a1-6)]GlcNAc; conditions: glycan notation: IUPAC condensed, linker removed
# Method in brief: as §1
# Neu5Ac(a2-3)Gal = conditions: glycan notation: IUPAC condensed, linker removed
# Method in brief: as §1
# [10] = system: Neu5Ac(a2-3)GalNAc(b1-4)GlcNAc; conditions: glycan notation: IUPAC condensed, linker removed
# Method in brief: as §1
# [11] = system: Neu5Ac(a2-6)Gal(b1-4)GlcNAc(b1-2)Man(a1-3)[GlcNAc(b1-2)Man(a1-6)]Man(b1-4)GlcNAc(b1-4)GlcNAc; conditions: glycan notation: IUPAC condensed, linker removed
# Method in brief: as §1
# [12] = system: Neu5Ac(a2-6)Gal(b1-4)GlcNAc(b1-2)Man(a1-6)[Man(a1-3)]Man(b1-4)GlcNAc(b1-4)GlcNAc; conditions: glycan notation: IUPAC condensed, linker removed
# Method in brief: as §1
# [13] = system: Neu5Ac(a2-6)Gal(b1-4)GlcNAc(b1-2)Man(a1-6)Man(b1-4)GlcNAc(b1-4)GlcNAc; conditions: glycan notation: IUPAC condensed, linker removed
# Method in brief: as §1
# [14] = system: Neu5Ac(a2-6)Gal(b1-4)GlcNAc(b1-2)Man(a1-6)[Gal(b1-4)GlcNAc(b1-2)Man(a1-3)]Man(b1-4)GlcNAc(b1-4)GlcNAc; conditions: glycan notation: IUPAC condensed, linker removed
# Method in brief: as §1
# [15] = system: Neu5Ac(a2-3)[GalNAc(b1-4)]Gal(b1-4)GlcNAc(b1-3)GalNAc; conditions: glycan notation: IUPAC condensed, linker removed
# Method in brief: as §1
# [16] = system: Neu5Ac(a2-3)Gal6S(b1-4)[Fuc(a1-3)]GlcNAc; conditions: glycan notation: IUPAC condensed, linker removed
# Method in brief: as §1
# [17] = system: Neu5Ac(a2-6)Gal(b1-3)GlcNAc(b1-3)[Gal(b1-4)GlcNAc(b1-6)]Gal(b1-4)Glc; conditions: glycan notation: IUPAC condensed, linker removed; mutation: R125K
# Method in brief: as §1
# [18] = system: Neu5Ac(a2-6)Gal(b1-4)GlcNAc(b1-2)Man(a1-3)[GlcNAc(b1-2)Man(b1-4)GlcNAc(b1-2)Man(a1-6)]Man(b1-4)GlcNAc(b1-4)GlcNAc; conditions: glycan notation: IUPAC condensed, linker removed
# Method in brief: as §1
# C3b (Homo sapiens), P01024, sequence (P01024 23-667): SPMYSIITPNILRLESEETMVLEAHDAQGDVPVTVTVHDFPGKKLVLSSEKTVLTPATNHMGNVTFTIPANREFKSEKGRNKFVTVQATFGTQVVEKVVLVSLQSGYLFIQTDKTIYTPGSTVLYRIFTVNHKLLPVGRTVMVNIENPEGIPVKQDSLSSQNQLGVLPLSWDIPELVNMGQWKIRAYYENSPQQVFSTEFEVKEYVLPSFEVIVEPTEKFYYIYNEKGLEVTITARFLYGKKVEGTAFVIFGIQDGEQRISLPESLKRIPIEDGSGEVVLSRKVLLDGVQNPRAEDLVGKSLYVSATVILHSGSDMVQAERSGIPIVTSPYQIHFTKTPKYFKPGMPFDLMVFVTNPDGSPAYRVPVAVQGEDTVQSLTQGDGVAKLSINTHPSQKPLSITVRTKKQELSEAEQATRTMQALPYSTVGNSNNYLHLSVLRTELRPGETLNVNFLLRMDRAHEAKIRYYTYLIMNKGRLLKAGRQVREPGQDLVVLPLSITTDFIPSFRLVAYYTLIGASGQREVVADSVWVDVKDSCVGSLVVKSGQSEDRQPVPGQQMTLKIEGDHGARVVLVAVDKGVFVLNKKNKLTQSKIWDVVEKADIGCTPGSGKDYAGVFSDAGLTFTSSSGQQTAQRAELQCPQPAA
# CHI3L1 (Homo sapiens), P36222, sequence (P36222 whole entry): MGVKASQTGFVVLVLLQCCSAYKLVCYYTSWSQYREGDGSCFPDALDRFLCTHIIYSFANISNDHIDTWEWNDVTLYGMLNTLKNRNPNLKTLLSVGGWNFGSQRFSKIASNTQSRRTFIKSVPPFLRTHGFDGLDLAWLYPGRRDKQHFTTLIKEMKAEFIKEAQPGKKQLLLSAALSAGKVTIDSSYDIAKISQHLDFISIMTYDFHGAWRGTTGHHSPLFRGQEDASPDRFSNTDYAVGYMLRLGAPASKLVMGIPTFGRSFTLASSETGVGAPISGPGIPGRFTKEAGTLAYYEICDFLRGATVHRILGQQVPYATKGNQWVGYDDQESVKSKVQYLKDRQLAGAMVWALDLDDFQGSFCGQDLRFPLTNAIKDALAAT
# Aggrecan (Rattus norvegicus), NP_071526, sequence (chain, as listed by the source): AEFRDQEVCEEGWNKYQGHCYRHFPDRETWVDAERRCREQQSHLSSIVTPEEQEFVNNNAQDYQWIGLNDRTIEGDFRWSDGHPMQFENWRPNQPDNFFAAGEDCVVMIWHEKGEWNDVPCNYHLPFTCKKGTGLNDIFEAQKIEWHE
# PILRa (Mus musculus), Q2YSF3, sequence (Q2YSF3 entry or part of it): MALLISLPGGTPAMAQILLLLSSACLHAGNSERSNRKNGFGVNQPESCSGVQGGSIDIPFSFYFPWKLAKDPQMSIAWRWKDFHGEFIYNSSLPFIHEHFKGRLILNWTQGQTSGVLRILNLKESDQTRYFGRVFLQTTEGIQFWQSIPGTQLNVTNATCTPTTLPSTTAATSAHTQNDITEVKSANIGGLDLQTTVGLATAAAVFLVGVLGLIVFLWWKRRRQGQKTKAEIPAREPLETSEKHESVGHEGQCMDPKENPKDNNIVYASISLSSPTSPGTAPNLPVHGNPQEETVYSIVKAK
# wLAT-1A (Homo sapiens), Q01650, sequence (Q01650 whole entry): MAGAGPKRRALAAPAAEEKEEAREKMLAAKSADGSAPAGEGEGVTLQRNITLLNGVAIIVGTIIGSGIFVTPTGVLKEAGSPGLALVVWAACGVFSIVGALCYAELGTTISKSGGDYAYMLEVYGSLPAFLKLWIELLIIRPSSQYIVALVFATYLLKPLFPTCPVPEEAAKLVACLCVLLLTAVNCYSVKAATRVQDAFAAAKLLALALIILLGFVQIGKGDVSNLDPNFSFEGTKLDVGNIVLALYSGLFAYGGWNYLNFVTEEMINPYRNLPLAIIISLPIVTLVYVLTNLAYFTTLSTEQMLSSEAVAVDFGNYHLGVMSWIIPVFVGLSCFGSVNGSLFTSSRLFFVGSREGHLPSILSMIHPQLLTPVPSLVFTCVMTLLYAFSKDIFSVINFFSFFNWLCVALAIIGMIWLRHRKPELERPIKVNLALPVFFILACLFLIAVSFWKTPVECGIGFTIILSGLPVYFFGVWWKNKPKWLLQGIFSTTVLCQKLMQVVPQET
# PILRb (Mus musculus), Q2YSF2, sequence (Q2YSF2 entry or part of it): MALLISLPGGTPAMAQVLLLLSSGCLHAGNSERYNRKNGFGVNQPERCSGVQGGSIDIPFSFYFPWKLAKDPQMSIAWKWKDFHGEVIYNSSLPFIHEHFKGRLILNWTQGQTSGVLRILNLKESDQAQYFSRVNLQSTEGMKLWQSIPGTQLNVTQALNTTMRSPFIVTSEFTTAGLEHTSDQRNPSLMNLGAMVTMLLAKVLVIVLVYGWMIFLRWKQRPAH
# 6RG (Lolium perenne), sequence (chain, as listed by the source): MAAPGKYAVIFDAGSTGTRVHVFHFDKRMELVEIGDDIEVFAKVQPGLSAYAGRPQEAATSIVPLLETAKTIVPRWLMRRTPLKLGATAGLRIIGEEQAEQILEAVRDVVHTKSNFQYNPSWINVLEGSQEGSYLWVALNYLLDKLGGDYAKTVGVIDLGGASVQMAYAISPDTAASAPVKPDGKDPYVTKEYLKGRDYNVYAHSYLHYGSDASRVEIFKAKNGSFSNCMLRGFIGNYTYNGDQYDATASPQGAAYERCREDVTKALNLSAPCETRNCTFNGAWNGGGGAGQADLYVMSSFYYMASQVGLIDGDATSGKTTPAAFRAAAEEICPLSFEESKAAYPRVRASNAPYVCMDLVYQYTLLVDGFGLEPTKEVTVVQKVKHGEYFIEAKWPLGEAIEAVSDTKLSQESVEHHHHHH
# Neurocan (Homo sapiens), O14594, sequence (O14594 other isoform, or with tags, fused parts or gaps): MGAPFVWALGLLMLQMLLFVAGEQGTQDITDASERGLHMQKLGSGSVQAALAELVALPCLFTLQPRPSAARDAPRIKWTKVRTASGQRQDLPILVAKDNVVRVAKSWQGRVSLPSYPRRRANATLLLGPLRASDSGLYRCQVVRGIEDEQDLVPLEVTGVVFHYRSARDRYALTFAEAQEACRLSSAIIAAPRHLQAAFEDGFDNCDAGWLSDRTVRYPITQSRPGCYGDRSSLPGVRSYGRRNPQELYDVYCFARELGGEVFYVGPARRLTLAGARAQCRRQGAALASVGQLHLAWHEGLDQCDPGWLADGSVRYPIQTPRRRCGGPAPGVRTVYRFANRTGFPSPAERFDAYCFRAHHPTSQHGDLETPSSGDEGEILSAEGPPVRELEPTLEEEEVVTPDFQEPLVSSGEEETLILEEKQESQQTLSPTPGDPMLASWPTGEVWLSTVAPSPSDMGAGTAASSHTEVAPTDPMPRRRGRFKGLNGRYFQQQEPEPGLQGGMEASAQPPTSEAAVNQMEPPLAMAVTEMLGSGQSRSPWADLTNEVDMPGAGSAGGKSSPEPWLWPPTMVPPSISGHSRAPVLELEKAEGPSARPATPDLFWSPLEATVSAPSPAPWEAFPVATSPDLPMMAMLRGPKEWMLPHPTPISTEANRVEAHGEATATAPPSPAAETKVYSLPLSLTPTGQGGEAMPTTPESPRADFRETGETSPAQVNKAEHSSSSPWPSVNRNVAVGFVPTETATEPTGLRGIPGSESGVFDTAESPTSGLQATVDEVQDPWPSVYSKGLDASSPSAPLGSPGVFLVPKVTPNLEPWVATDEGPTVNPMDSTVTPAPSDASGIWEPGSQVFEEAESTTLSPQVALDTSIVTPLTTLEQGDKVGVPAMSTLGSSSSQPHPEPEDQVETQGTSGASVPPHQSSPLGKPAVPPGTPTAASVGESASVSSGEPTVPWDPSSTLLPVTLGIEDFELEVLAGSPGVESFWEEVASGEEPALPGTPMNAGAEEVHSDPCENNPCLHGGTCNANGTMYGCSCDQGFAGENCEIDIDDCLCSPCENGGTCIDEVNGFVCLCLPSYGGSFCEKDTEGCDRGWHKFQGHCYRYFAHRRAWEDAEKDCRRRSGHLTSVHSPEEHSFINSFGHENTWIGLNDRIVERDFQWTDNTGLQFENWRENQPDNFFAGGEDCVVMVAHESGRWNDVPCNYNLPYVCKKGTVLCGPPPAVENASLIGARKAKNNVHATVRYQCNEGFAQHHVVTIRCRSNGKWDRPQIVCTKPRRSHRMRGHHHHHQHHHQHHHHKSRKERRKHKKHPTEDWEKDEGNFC
# CHT (Homo sapiens), sequence (chain, as listed by the source): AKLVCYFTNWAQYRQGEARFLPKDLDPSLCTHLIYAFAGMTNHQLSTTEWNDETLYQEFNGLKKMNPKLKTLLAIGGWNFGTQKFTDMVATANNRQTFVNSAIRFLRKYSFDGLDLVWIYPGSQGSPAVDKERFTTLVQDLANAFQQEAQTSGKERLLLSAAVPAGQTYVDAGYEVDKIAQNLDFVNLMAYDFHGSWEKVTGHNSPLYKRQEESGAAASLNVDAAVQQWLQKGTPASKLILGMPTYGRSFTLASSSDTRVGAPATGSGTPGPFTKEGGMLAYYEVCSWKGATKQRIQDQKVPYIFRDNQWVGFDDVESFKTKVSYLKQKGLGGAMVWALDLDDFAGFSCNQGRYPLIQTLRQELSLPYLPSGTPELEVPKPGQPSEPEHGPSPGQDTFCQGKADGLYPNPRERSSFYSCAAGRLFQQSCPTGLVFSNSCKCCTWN
# Regenerating Gene IV (Homo sapiens), Q9BYZ8, sequence (Q9BYZ8 whole entry, looked up): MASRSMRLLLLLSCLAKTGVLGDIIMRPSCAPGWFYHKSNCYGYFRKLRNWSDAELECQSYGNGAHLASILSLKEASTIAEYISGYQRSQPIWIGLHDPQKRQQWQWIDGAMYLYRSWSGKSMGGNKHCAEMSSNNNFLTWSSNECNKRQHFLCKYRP
substance,measurement,setting,value
"Regenerating Gene IV (Homo sapiens), Q9BYZ8",glycan array binding signal (z-score),[1],0.356
CHT (Homo sapiens),glycan array binding signal (z-score),"[2]; mutation: D138V, E140I",0.642
"wLAT-1A (Homo sapiens), Q01650",glycan array binding signal (z-score),[3],0.503
same,glycan array binding signal (z-score),[4],-0.898
"PILRb (Mus musculus), Q2YSF2",glycan array binding signal (z-score),[5],-0.329
same,glycan array binding signal (z-score),[6],-0.407
MpAFP RI GFP (Marinomonas primoryensis),glycan array binding signal (z-score),Neu5Ac(a2-3)GalNAc,2.97
same,glycan array binding signal (z-score),[7],-0.435
same,glycan array binding signal (z-score),[8],0.118
same,glycan array binding signal (z-score),[9],2.72
same,glycan array binding signal (z-score),[6],-0.058
6RG (Lolium perenne),glycan array binding signal (z-score),Neu5Ac(a2-3)Gal,-0.339
same,glycan array binding signal (z-score),[3],-0.349
"6RG (Lolium perenne), B9U140",glycan array binding signal (z-score),[3],-0.334
"C3b (Homo sapiens), P01024",glycan array binding signal (z-score),[10],1.01
same,glycan array binding signal (z-score),[5],-0.304
same,glycan array binding signal (z-score),[4],-0.286
same,glycan array binding signal (z-score),[2],0.001
"Aggrecan (Rattus norvegicus), NP_071526",glycan array binding signal (z-score),[11],-0.152
same,glycan array binding signal (z-score),[6],-0.187
same,glycan array binding signal (z-score),[12],-0.224
"PILRa (Mus musculus), Q2YSF3",glycan array binding signal (z-score),[13],-0.195
same,glycan array binding signal (z-score),[14],1.22
"SRLC (Mus musculus), Q8VIF6",glycan array binding signal (z-score),[2],-0.158
"Neurocan (Homo sapiens), O14594",glycan array binding signal (z-score),[15],-0.87
"Siglec-8 (Homo sapiens), Q9NYZ4",glycan array binding signal (z-score),[16],15
same,glycan array binding signal (z-score),[10],-0.069
same,glycan array binding signal (z-score),[17],-0.472
same,glycan array binding signal (z-score),[13],-0.178
same,glycan array binding signal (z-score),[13]; mutation: R125K,0.093
same,glycan array binding signal (z-score),[6]; mutation: R125K,-0.193
"CHI3L1 (Homo sapiens), P36222",glycan array binding signal (z-score),[16],-0.117
same,glycan array binding signal (z-score),Neu5Ac(a2-3)GalNAc,-0.131
same,glycan array binding signal (z-score),[18],-0.028
same,glycan array binding signal (z-score),[9],-0.039
